Measured values as given in PubChem BioAssay AID449762 (Southern Research Specialized Biocontainment Screening …, 2010).
“And” between values parts separate entries of the source, which are not always exact repeats. Equal values may be shown once. In all, about 330,000 compounds went through this assay and about 1,900 (0.58%) were called active. Another 4% or so got no clear call; they are omitted. The list is a sample of the results. Results with a measured potency or affinity are listed apart. Unmarked numbers belong to inactive results. Rule as the data show it: inconclusive = inhibition above about 70% without an active follow-up result; inactive = below that.

Experiment: M. tuberculosis growth inhibition, HTS (AID 449762);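 also: bacterial growth assessed after seven days of incubation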
Conditions: M. tuberculosis H37Rv growth inhibition, 7H9 media; at 25 µM; active compounds read high

SMILES	inhibition
C=CCN(CC=C)C(=O)C[n+]1ccc(C(N)=O)cc1	6.91%
COCCN1C(=O)C(=O)/C(=C(/O)c2ccc(S(=O)(=O)N3CCCCC3)cc2)C1c1ccc(O)c(OC)c1 (centres undefined)	-2.3%
CN(c1ccccc1)S(=O)(=O)c1cccc(NC(=O)CSc2nnc(N)s2)c1	3.34%
O=C(CC1(O)C(=O)Nc2ccc(Br)cc21)c1ccc2c(c1)OCO2 (centres undefined)	-6.14%
O=C1Nc2ccc(Br)cc2/C1=C/c1ccc(C(=O)O)cc1	0.13%
CC(C)C(=O)Nc1c2c(nn1-c1ccc([N+](=O)[O-])cc1)CS(=O)(=O)C2	3.07%
Cc1ccc(F)cc1NC(=O)c1c(-c2ccccc2)noc1C	-8.46%
CCOc1ccc(C(=O)Nc2ccc3nc(N4CCN(CC)CC4)cc(C)c3c2)cc1	43.7%
CCOc1[nH]n(-c2ccccc2)c(=O)c1C=Nc1ccc(C)cc1	9.52%
CCOc1[nH]n(-c2ccccc2)c(=O)c1C=Nc1ccccc1	19%
Cc1ccccc1-n1c(-c2ccc([N+](=O)[O-])cc2)nc2ccccc2c1=O	2.55%
COc1ccc(NC(C)=O)c(C)c1	-2.52%
c1ccc(-c2nc(-c3ccncc3)n[nH]2)nc1	-0.34%
c1ccc(-c2n[nH]c(-c3ccccn3)n2)nc1	-3.4% and -2.35%
O=C(NCc1ccccc1F)c1cc(=O)[nH]c2ccccc12	1.18%
Cc1ccc2nsnc2c1S(=O)(=O)N1CCOCC1	-4.54%
COc1ccc(CCNC(=O)c2ccc(CNS(=O)(=O)c3cc(C)ccc3C)cc2)cc1OC	-3.98%
Cc1c(NS(=O)(=O)c2ccc(Br)cc2)c(=O)n(-c2ccccc2)n1C	0.05%
O=S(=O)(Nc1ccccn1)c1ccc(Br)cc1	10.2%
O=C(c1cc(F)ccc1F)C1CCCN(CCCc2ccccc2)C1 (centres undefined)	10.3%

SMILES	inhibition
CC(CCc1ccccc1)NC(=O)COC(=O)C1CCC(C(C)(C)C)CC1 (centres undefined)	6.62%
CN1CCc2c(OCC(=O)N3CCC(Cc4ccccc4)CC3)cccc2C1=O	5.02%
Cc1cc(NC(=O)c2cccs2)n(-c2nc3ccccc3[nH]2)n1	57.9%
Cc1cc(NC(=O)c2ccc(C)s2)n(-c2nc3ccccc3[nH]2)n1	56.9%
CCn1nnnc1SCC(=O)N1CCCCC1	0.5%
O=C1N/C(=N/N=C/c2ccc(O)cc2)SC1Cc1ccccc1 (centres undefined)	-5.03%
O=C1NC(=Nc2ccccc2)SC1Cc1ccccc1 (centres undefined)	-10.5%
CCC(Sc1nc2ccc(N)cc2s1)C(=O)Nc1nccs1 (centres undefined)	61%
C[n+]1cnn2c1SCC1(COC1)C2	3.72%
O=C(CNC(=O)c1ccc(F)cc1)c1ccc(Cl)cc1	6.46%
O=C(CNC(=O)c1ccc(Cl)cc1)c1ccccc1	-1.27%
C=C(C)Cn1c(C)cc(C)c(S(=O)(=O)c2cccc(C)c2)c1=O	-7.99%
CCOc1cc(CNc2ccc(Br)cc2)cc(Br)c1OCC(=O)NC(C)(C)C	-3.44%
Cc1nc2ccccc2c2oc(C(=O)N3CCN(c4ccc([N+](=O)[O-])cc4)CC3)cc12	26.2%
CC(=O)c1ccc(N2CCN(C(=O)c3cc4c(C)nc5ccccc5c4o3)CC2)cc1	4.42%
O=C(CCS(=O)(=O)c1ccc(Cl)cc1)N1CCN(c2ccccc2F)CC1	-3.9%
COc1ccc(OC)c(CN2CCN(C(=O)CCNC(=O)c3ccc(Br)cc3)CC2)c1	-2.93%
COc1ccc(OC)c(CN2CCN(C(=O)CNC(=O)c3cc(C)cc(C)c3)CC2)c1	1.7%
CCc1cc(C(=O)NN2C(=O)NC3(CCCCC3)C2=O)sc1C	-5.54%
Cc1ccc(NC(=O)c2sc(Cl)nc2-c2ccccc2)cc1	1.87%

SMILES	inhibition
O=C(NC1CCCCCC1)c1cc(S(=O)(=O)N2CCOCC2)ccc1N1CCCCC1	-7.36%
CCCCCCCNC(=O)C1(CC2CC(c3cccc(Br)c3)=NO2)CCN(C(=O)Cc2ccc(F)cc2)CC1 (centres undefined)	1.04%
CCCCCCCNC(=O)C1(CC2CC(c3ccccc3)=NO2)CCNCC1 (centres undefined)	-6.2%
Cc1ccc(-n2c(SCC(=O)NCCN3C(=O)CSC3=O)nnc2-c2ccccc2)cc1	-2.1%
O=C(Nc1ccc(-c2csc(Nc3ccccc3)n2)cc1)c1cccc(C(F)(F)F)c1	1.22%
O=C(Nc1ccc(-c2csc(Nc3cccc(C(F)(F)F)c3)n2)cc1)c1ccccc1	50.9%
O=C(N/N=C1\CCCc2ccccc21)c1ccccc1Cl	5.05%
Cc1ccc(C(=O)N/N=C2\CCCc3ccccc32)c(C)c1	-7.5%
CCOc1ccc(CN(C)C(=O)c2cccnc2OCC)cc1OC	-1.02%
CCOc1ccc(C(C)NC(=O)Nc2ccc(F)cc2F)cc1 (centres undefined)	6.1%
C(=N\Nc1nc2ccccc2[nH]1)/c1ccccc1	33.3%
Cn1c(/C=N/c2nc3ccccc3[nH]2)nc2ccccc21	43.9%
CCOc1ccc(OCCNC(=O)C(NC(=O)c2c(F)cccc2F)C(C)C)cc1 (centres undefined)	-12.3%
COc1ccc(Nc2nnc(SC(C)C(=O)NC3CC3)s2)cc1 (centres undefined)	-1.49%
Cc1c(NC(=S)N/N=C/c2cccc(O)c2)c(=O)n(-c2ccccc2)n1C	-10.1%
N=c1c2c(-c3ccccc3)c(-c3ccccc3)n(Cc3ccco3)c2ncn1CCO	52.9%
N=c1c2c(-c3ccccc3)c(-c3ccccc3)n(Cc3ccco3)c2ncn1CCCO	16.4%
O=C(Oc1ccccc1C(=S)N1CCOCC1)c1ccc([N+](=O)[O-])cc1[N+](=O)[O-]	38.5%
O=C(C1=C(O)C(=O)N(CCOCCO)C1c1cccc([N+](=O)[O-])c1)c1cccs1 (centres undefined)	-3.54%
